This note sets out measurements from PubChem BioAssay (Tox21).

SMILES strings stand for the structures. Records with an inconclusive call do not appear. Unmarked numbers belong to inactive results. Calls of active or inactive are those of the source. Unless noted, the call rests on the fitted dose curve; in most records, active means well fitted curve in the direction sought with a large enough effect in the repeat runs; inconclusive means weak or mixed curves; inactive means no such curve, though single readings can be large; an effect the other way counts as inactive or inconclusive.

The test system of test [1] is thyroid hormone receptor (rat, GH3 cells). The test can be described thus: qHTS assay to identify small molecule agonists of the thyroid receptor (TR) signaling pathway (AID 743066; calls by dose curve).
Test [2] can be described thus: qHTS assay to identify small molecule antagonists of the estrogen receptor alpha (ER-alpha) signaling pathway - cell viability counter screen (AID 743074; calls by dose curve;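 further: HEK293 cells carrying ER-alpha-UAS-bla reporter stimulated with 17beta-estradiol; nearly all actives have a fitted effect of over 45% in size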). In general terms: In qHTS, concentration-response curves come from the screen itself.
The nature of test [3]: qHTS assay to identify small molecule antagonists of the estrogen receptor alpha (ER-alpha) signaling pathway using the BG1 cell line - cell viability counter screen (AID 743081).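 Further: compound given together with 17beta-estradiol as the ER stimulus; series mostly up to about 70 µM; nearly all actives have a fitted effect of over 45% in size.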
For test [4], the target named is Aromatase (Homo sapiens) (UniProt P11511). The test can be described thus: qHTS assay to identify aromatase inhibitors (AID 743083). Further: series mostly up to about 70 µM; nearly all actives have a fitted effect of over 55% in size.
Aromatase (Homo sapiens), sequence (P11511 whole entry, looked up): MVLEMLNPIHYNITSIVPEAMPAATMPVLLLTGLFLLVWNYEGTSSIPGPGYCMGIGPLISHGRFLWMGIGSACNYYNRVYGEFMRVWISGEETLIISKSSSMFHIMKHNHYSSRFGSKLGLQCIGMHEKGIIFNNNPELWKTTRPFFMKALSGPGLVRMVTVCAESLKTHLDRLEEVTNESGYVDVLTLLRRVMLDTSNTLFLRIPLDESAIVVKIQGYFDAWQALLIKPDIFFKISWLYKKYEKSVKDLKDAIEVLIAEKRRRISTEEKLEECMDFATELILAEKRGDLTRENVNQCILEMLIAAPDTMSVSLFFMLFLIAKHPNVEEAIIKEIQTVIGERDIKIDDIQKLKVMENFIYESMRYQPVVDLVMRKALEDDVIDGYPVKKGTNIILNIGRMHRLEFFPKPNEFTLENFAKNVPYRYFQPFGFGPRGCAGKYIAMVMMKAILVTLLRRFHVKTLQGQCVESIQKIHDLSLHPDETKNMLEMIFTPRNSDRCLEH
Test [5] in a line: qHTS assay to identify aromatase inhibitors - cell viability counter screen (AID 743084).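 Further: cells stimulated with testosterone during compound exposure; nearly all actives have a fitted effect of over 55% in size.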
Test [6] deals with Aryl hydrocarbon receptor (Homo sapiens) (UniProt P35869). The test can be described thus: qHTS assay to identify small molecule that activate the aryl hydrocarbon receptor (AhR) signaling pathway (AID 743085). Further: nearly all actives have a fitted effect of over 15% in size. Further: potency means the concentration at half of the fitted maximal effect.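 On activation: HG2L7.5c1 human HepG2 liver cells with stably integrated DRE-driven firefly reporter; series mostly up to about 70 µM.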 The procedure, abridged: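 Reporter assay in engineered HepG2 line HG2L7.5c1, whose plasmid carries twenty dioxin responsive elements upstream of firefly luciferase. Treatment lasted 24 h at 37C; ONE-Glo luminescence gauged induction.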
Aryl hydrocarbon receptor (Homo sapiens), sequence (P35869 whole entry, looked up): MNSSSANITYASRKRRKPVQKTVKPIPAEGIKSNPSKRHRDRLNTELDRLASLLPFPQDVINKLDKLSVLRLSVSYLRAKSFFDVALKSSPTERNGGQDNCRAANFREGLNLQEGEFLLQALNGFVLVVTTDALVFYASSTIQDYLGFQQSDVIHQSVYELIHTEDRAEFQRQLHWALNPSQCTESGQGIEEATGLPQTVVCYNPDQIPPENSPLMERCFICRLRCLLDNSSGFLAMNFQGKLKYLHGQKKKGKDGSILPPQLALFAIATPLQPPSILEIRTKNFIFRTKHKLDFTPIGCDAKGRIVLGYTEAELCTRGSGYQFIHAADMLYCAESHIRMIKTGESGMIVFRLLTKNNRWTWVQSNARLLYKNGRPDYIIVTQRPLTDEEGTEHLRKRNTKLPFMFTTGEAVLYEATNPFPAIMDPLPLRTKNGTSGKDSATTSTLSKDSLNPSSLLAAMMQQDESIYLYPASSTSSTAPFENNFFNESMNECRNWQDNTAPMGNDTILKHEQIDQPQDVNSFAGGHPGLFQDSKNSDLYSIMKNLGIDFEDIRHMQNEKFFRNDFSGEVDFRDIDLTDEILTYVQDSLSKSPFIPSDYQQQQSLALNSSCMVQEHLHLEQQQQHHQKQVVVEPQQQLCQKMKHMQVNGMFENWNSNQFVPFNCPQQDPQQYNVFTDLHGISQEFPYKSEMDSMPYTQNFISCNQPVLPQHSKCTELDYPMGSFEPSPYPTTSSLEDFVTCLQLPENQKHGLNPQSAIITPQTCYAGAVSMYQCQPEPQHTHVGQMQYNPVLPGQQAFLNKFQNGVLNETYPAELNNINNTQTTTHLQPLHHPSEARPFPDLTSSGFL

A short description of test [7]: qHTS assay to identify small molecule that activate the aryl hydrocarbon receptor (AhR) signaling pathway - cell viability counter screen (AID 743086).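 Further: HepG2 liver cells carrying the AhR DRE luciferase reporter; series mostly up to about 70 µM; nearly all actives have a fitted effect of over 45% in size.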 The procedure, abridged:
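HepG2-AhR-luc (HG2L7.5c1) cells, 4000/well, were preincubated 5 h at 37C, exposed to compound in qHTS format for 24 hr at 37C, then given CellTiter-Fluor for 30 min; viability was read as fluorescence in the reporter wells.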

Test [8] has as its target Peroxisome proliferator-activated receptor gamma (Homo sapiens) (UniProt P37231). The test can be described thus: qHTS assay to identify small molecule antagonists of the peroxisome proliferator-activated receptor gamma (PPARg) signaling pathway (AID 743191; calls by dose curve; further: series mostly up to about 63 µM; nearly all actives have a fitted effect of over 30% in size). In outline: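 GeneBLAzer PPARg UAS-bla HEK293H cells carrying a UAS-driven beta-lactamase reporter were plated at 3000 cells/well, preincubated 5 h at 37C, then given compound for 17 h at 37C; LiveBLAzer B/G FRET substrate was read after 1 h at room temperature.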

Test [9] can be described thus: qHTS assay to identify small molecule antagonists of the peroxisome proliferator-activated receptor gamma (PPARg) signaling pathway - cell viability counter screen (AID 743194). Further: nearly all actives have a fitted effect of over 55% in size. The procedure, abridged: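 PPARg-UAS-bla HEK293H cells were plated, rested 5 h at 37 C, then treated with compounds plus rosiglitazone (50 nM final) for 17 h at 37 C; viability was then read by CellTiter-Glo luminescence after 30 min at room temperature.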

A short description of test [10]: qHTS assay for small molecule agonists of the antioxidant response element (ARE) signaling pathway (AID 743202; active means well fitted activation curve with a large enough effect in the signal ratio in the repeat runs, not every such curve was filed as active; the % refers to the signal ratio). The procedure, abridged:
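Compounds delivered in DMSO to ARE-bla HepG2 cells (2,000 cells/well, pre-incubated 5 h) and left 16 h at 37 C. LiveBLAzer B/G FRET substrate then added for 2 h at RT before fluorescence reading.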

Test [11] in a line: qHTS assay for small molecule agonists of the antioxidant response element (ARE) signaling pathway - cell viability counter screen (AID 743203; calls by dose curve; further: nearly all actives have a fitted effect of over 55% in size). In outline:
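Seeded at 2,000 cells/well, ARE-bla HepG2 cells were incubated 5 hrs before compound addition. After 16 hrs of treatment at 37C with 5% CO2, CellTiter-Glo reagent was added and luminescence read 30 min later.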

A short description of test [12]: qHTS assay for small molecule activators of the heat shock response signaling pathway - cell viability counter screen (AID 743209). Further: nearly all actives have a fitted effect of over 50% in size. The procedure, abridged:
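First, HSE-bla HeLa cells were seeded at 1500 cells/well and kept overnight at 37 C. Next, compounds were pinned in and incubated 5 h. After the FRET substrate step, CellTiter-Glo was added and luminescence read 30 min later.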

Test [13] can be described thus: qHTS assay for small molecule activators of the heat shock response signaling pathway (AID 743210; active means well fitted activation curve with a large enough effect in the signal ratio in the repeat runs, with a control signal flat, not every such curve was filed as active; the % refers to the signal ratio;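 further: HeLa cells with beta-lactamase reporter driven by heat shock elements; series mostly up to about 63 µM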). The procedure, abridged: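 Reporter gene assay: HeLa cells stably bearing an HSE-bla construct, compound treatment 5 h at 37 C, LiveBLAzer substrate 2.5 h at RT, fluorescence intensity.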
The nature of test [14]: qHTS assay to identify small molecule agonists of the peroxisome proliferator-activated receptor delta (PPARd) signaling pathway - cell viability counter screen (AID 743211). Further: nearly all actives have a fitted effect of over 55% in size. The procedure, abridged:
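Multiplexed format: after the 2 h room-temperature LiveBLAzer B/G FRET step, CellTiter-Glo was added to the same wells. Luminescence after 30 min gave cell viability; compound exposure was 17 h at 37C.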

Test [15] has as its target Estrogen receptor (Homo sapiens) (UniProt P03372). Description: qHTS assay to identify small molecule antagonists of the estrogen receptor alpha (ER-alpha) signaling pathway (AID 743069; active means well fitted curve in the direction sought with a large enough effect in the signal ratio in the repeat runs, not every such curve was filed as active; the % refers to the signal ratio). The procedure, abridged: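 Estradiol-stimulated ER-alpha-UAS-bla HEK293 cells, 18 hr compound exposure at 37C. LiveBLAzer B/G substrate, 2 hr RT, fluorescence read.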
For test [16] the target is unchanged. Description: qHTS assay to identify small molecule agonists of the estrogen receptor alpha (ER-alpha) signaling pathway (AID 743075; calls by dose curve;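 further: HEK293 GripTite cells with ER-alpha and UAS-driven beta-lactamase reporter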).
The target is the same in test [17]. Description: qHTS assay to identify small molecule agonists of the estrogen receptor alpha (ER-alpha) signaling pathway using the BG1 cell line (AID 743079). Further: nearly all actives have a fitted effect of over 20% in size.
Test [18] can be described thus: qHTS assay to identify small molecule antagonists of the estrogen receptor alpha (ER-alpha) signaling pathway using the BG1 cell line (AID 743080; calls by dose curve;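 further: BG1 cells stimulated with 17beta-estradiol alongside compound; series mostly up to about 70 µM; nearly all actives have a fitted effect of over 25% in size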). The procedure, abridged:
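Luciferase inhibition measured with ONE-Glo after 30 min at RT in BG1Luc4E2 cells given test compounds and 17beta-estradiol for 21.5 h at 37 C; CellTiter-Fluor viability read in the same wells beforehand.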

Test [19] concerns the target Peroxisome proliferator-activated receptor gamma (Homo sapiens) (UniProt P37231). The test can be described thus: qHTS assay to identify small molecule agonists of the peroxisome proliferator-activated receptor gamma (PPARg) signaling pathway (AID 743094; active means well fitted activation curve with a large enough effect in the signal ratio in the repeat runs, not every such curve was filed as active; the % refers to the signal ratio). The procedure, abridged:
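Quantitative HTS agonist mode: stable HEK293H line with UAS-beta-lactamase reporter under PPARg control, 17 h compound exposure at 37C, fluorescence after 1 h FRET substrate loading at room temperature.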
On the % scale 0 is the no-effect control and ±100 the full control effect.

Peroxisome proliferator-activated receptor gamma (Homo sapiens), sequence (P37231 whole entry, looked up): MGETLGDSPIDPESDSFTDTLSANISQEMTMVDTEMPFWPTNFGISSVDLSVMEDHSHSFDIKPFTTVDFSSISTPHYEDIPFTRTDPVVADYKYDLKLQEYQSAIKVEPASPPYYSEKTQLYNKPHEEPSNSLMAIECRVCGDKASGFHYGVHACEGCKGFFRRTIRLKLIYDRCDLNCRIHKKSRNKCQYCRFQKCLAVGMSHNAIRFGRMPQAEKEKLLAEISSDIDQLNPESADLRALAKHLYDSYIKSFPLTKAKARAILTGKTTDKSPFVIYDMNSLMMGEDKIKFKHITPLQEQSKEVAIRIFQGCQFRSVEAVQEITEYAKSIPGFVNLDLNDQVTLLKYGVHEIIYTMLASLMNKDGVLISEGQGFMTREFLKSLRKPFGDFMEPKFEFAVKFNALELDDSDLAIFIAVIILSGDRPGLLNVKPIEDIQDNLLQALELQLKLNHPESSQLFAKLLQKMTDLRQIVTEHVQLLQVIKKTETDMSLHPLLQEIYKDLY
Estrogen receptor (Homo sapiens), sequence (P03372 whole entry, looked up): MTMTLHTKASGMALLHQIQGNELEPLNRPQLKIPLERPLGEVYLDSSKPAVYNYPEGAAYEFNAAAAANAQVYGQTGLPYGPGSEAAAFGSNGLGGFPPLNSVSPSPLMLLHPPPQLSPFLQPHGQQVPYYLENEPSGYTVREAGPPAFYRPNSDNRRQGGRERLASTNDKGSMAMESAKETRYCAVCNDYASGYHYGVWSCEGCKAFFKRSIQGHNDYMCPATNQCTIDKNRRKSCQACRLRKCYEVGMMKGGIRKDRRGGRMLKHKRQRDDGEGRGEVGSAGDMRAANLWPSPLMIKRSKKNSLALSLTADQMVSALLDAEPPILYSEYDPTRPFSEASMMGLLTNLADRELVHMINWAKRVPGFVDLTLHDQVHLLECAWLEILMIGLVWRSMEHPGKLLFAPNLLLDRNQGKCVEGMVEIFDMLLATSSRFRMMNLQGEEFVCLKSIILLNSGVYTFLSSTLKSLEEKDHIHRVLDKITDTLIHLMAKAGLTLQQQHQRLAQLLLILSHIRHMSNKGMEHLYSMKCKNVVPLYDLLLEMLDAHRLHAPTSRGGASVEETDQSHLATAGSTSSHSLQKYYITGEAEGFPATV

With `NS(=O)(=O)Cc1noc2ccccc12`, the outcome in [1], in [3], in test [4], in test [9], in test [11] and in test [12] was inactive. The compound was called inactive in [13] and in [14]. In addition, the Potency result in [2], in test [5], in test [6], in test [7], in [8] and in test [10] was “inactive” in each case.
In the case of `Nc1c2c(nc3c1CCC3)CCCC2`, the outcome in test [1], in test [3], in [4], in test [9], in test [11] and in test [12] was inactive. Besides, in [14], the outcome was inactive. Further, the Potency result in test [15], in [2], in test [16], in [17], in test [18] and in [5] was “inactive” throughout. In addition, the Potency result in test [7], in test [19], in test [8] and in test [10] was “inactive” each time.
As for `CC(C)=CCC/C(C)=C/C#N`, the compound was called inactive in [1], in [3], in [4], in [9], in [11] and in test [12]. Moreover, the Potency entry in [15], in test [2], in [16], in [17], in test [18] and in test [5] was “inactive” in each case. For the same compound, the Potency result in test [6] and in test [7] was “inactive” each time.
As to `c1ccc2sc(SN3CCOCC3)nc2c1`, the result in test [1], in test [3], in test [4], in [9], in test [11] and in test [12] was inactive. In addition, the call in [13] and in test [14] was inactive. Also, the Potency entry in test [2], in test [5], in test [7], in test [8] and in test [10] was “inactive” in each case. Also, the Potency in test [6] is 23.7 µM (active).
`Cc1ccc(C(=O)c2ccc(CC(=O)O)n2C)cc1`: the result in test [1], in test [3], in test [4], in test [9], in [11] and in [12] was inactive. Moreover, the outcome in test [14] was inactive. In addition, the Potency entry in test [2], in test [16], in [17], in test [18], in test [5] and in test [6] was “inactive” in each case. Further, the Potency entry in test [19] and in test [10] was “inactive” in each case.
For `CC1=NN(c2cc(S(=O)(=O)O)ccc2Cl)C(=O)C1N=Nc1ccccc1` (stereo unspecified), the result in test [1], in [4], in [9], in test [11], in test [12] and in test [14] was inactive. Also, the Potency result in [15], in test [2], in [16], in test [17], in test [18] and in test [19] was “inactive” in each case. Further, the Potency result in test [8] and in test [10] was “inactive” each time.
As for `OCCc1ccccn1`, the outcome in test [1], in test [3], in test [4], in [9], in test [11] and in test [12] was inactive. The outcome in test [13] and in test [14] was inactive. In addition, the Potency entry in [2], in test [5], in test [7], in [19] and in test [10] was “inactive” throughout.
`NC(N)=NCCN1CCCCCCC1`: the outcome in test [1], in test [3] and in [4] was inactive. Moreover, the Potency entry in [2], in [18], in test [5], in test [6] and in [7] was “inactive” throughout. Moreover, the results for the activity change, negative = cytotoxicity in test [9], in test [12] and in [14] were 6.29% [at 0.55 µM], -20.4% [at 0.55 µM] and 8.58% [at 0.55 µM], respectively. Moreover, the values for the activation in test [10] and in [13] were 4.68% [at 0.756 µM] and -0.075% [at 0.55 µM], respectively. Besides, in [11], the viability change, negative = cytotoxic is -0.232% [at 0.756 µM].
Regarding `CC(C)C[C@@H](N)C(=O)O`, the result in [1], in [3], in test [4], in test [12], in test [13] and in [14] was inactive. Also, the Potency result in test [2], in test [5], in test [7], in test [19] and in [10] was “inactive” in each case.
